Assay outcomes (PubChem)
Compounds with a hit are over-represented: about 11% of the library has one in this group of screens.
JMJD2A Tudor = blocks the human JMJD2A Tudor domain | O75164 | AlphaScreen JMJD2A-Tudor / H3K4me3 peptide binding | Potency, µM (top dose mostly 114 µM), hits mostly inhibitors | hit rate 4.4% among 390,000 | AID 504339; note: nearly all actives have a fitted effect of over 50% in size
VDR inhibitor = vitamin D3 receptor (human) inhibition | P11473 | VDR-SRC2-3 peptide fluorescence polarization, 2 h | Potency, µM, usual class: inhibitors | hit rate 0.93% among 400,000
Target sequence (P11473 whole entry, looked up): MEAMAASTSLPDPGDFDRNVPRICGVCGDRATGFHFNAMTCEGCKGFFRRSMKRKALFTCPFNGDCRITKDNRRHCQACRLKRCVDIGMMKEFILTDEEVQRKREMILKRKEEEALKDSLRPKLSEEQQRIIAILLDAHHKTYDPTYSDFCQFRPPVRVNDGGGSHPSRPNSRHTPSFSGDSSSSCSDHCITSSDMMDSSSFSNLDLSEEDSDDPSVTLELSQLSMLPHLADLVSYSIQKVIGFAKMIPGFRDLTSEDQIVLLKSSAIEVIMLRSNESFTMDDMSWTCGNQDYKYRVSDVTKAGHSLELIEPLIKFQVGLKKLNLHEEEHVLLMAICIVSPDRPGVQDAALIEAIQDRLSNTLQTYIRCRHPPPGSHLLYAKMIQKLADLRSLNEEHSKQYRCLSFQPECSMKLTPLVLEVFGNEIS
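The screen uses fluorescence polarization to detect compounds that interfere with recruitment of the SRC2-3 coactivator peptide to VDR; plates are read after 2 h at room temperature.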
PLK1 PBD block = PLK1 (human) polo-box domain binding inhibition | Potency, µM, most hits filed as inhibitors | P53350 | AID 720504 | Plk1 PBD binding of FITC phosphopeptide, fluorescence polarization | hit rate 2.8% among 360,000; note: series mostly up to about 57 µM; nearly all actives have a fitted effect of over 65% in size
HP1b chromo inh = blocks HP1-beta chromodomain binding to methylated histone tails; hit rate 0.56% among 390,000; AlphaScreen HP1-beta / biotin-H3K9me3 peptide binding; AID 540317; Potency, µM (series often up to 114 µM), usual class: inhibitors; note: nearly all actives have a fitted effect of over 70% in size
Target sequence (P83916 whole entry, looked up): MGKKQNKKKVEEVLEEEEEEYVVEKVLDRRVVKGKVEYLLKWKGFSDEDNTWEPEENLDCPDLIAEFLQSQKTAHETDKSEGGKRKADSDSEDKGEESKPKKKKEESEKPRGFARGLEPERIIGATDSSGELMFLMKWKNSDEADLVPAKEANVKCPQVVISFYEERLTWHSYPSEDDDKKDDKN
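HP1-beta protein (50 nM final) preincubated 30 min at room temperature with biotinylated H3(1-18)K9me3 peptide (50 nM) in PBS pH 7.4, 0.01% Tween-20, then compound added for 30 min. AlphaScreen streptavidin donor/nickel chelate acceptor beads (10 ug/mL final), 30 min dark, luminescence read.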
G9a block = blocks human histone lysine methyltransferase G9a; Potency, µM (top dose mostly 102 µM), hits mostly inhibitors; AID 504332; G9a H3K9 monomethylation, AlphaScreen, 2 h; Q96KQ7; hit rate 8.8% among 350,000; note: nearly all actives have a fitted effect of over 75% in size
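Methyltransferase reactions run at room temperature for 2 h (20 nM enzyme, 500 nM biotin-H3K9 peptide, 20 uM SAM) after a 15 min compound preincubation; product detected by AlphaScreen beads and anti-H3K9me1 antibody.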
BAZ2B block = inhibitors of human BAZ2B bromodomain | AID 504333 | Q9UIF8 | AlphaScreen BAZ2B-H3K14Ac peptide displacement | Potency, µM (titrated, usually from 114 µM), most hits filed as inhibitors | hit rate 4.4% among 360,000; note: nearly all actives have a fitted effect of over 60% in size
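Inhibition is scored as reduced AlphaScreen emission. The BAZ2B/b-H3(5-23)K14Ac complex (50 nM each) in PBS pH 7.4, 0.01% Tween-20 meets compound (up to 110 uM) for 30 min at RT before bead addition.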
Hits are given with their value; - = inactive; ? = inconclusive; . = no result shown; ! = a repeat was not active; [ ] = dose if it differs, or a comment. Calls come from the whole dose curve; as a rule, active = well fitted curve in the direction sought with a large enough effect; inconclusive = small, poorly fitted or top-dose-only effect, or another doubt; inactive = no such curve, though single readings can be large; an effect the other way counts as inactive or inconclusive.

SMILES	JMJD2A Tudor	VDR inhibitor	PLK1 PBD block	HP1b chromo inh	G9a block	BAZ2B block
Cc1ccc(S(=O)(=O)N(C)c2cccc3cccnc23)cc1	-	.	.	.	.	.
Cn1c(=O)c2c(O)c(C=Nc3ccc(F)cc3)c(=O)n(C)c2n(C)c1=O	-	-	-	-	.	-
O=S(=O)(c1ccc2c(c1)OCCO2)N1CCN(c2nc(-c3cccs3)nc3ccccc23)CC1	-	-	.	-	.	.
Cc1ccc(-n2c(=O)c3oc4ccccc4c3n(Cc3cccc(F)c3)c2=O)cc1C	-	-	.	-	-	?
CCCCn1c(O)c(/C=C/C=C/C=Nc2ccccc2)sc1=S	?	?	?	3.2µM	2.8µM	6.3µM
COc1cccc(C2=CC(c3ccc(OC)c(OC)c3OC)n3ncnc3N2)c1 (stereo unspecified)	-	-	.	-	?	50.1µM
Cc1ccc(F)cc1NC(=O)CSCc1nc2sc(C)c(C)c2c(=O)[nH]1	-	?	?	-	39.8µM	-
O=c1c2ccccc2n2c(=S)[nH]nc2n1-c1ccccc1	3.2µM	-	21µM	?	5µM	?
CSc1nncc(/C(C)=N\Nc2cccc(C)c2)n1	-	-	-	-	?	-
CCN(Cc1nc2ccccc2c(=O)[nH]1)C(=O)COc1ccccc1Cc1ccccc1	-	-	-	-	-[0.501 µM]	-
CCC(C)c1ccc(S(=O)(=O)N2CCN(S(=O)(=O)c3ccc(NC(C)=O)cc3)CC2)cc1 (stereo unspecified)	-	-	-	-	-	-
CC(C)c1ccc(NNC(=O)C2CCC2)cc1	?	-	-	-	7.1µM	-
O=c1[nH]cc(S(=O)(=O)N2CCN(c3ccc(F)cc3)CC2)c(=O)[nH]1	.	.	-	.	.	.
CCOC(=O)C1CCN(CC(C)(C)NS(=O)(=O)c2ccccc2)CC1	1.78µM	-	-	79.4µM	?	-
CCOC(=O)Cc1csc(CC(N)=O)n1	-	-	-	-	50µM	-
O=C(CSC1=NCCS1)c1ccc(Cl)cc1	-	79µM	?	-	-	.
COc1ccc(CNS(=O)(=O)c2ccc(-n3cnnn3)c(OC)c2)cc1	-	-	-	-	50µM	-
Cn1cc(CN2CCc3c([nH]c4ccccc34)C2C(C)(C)C)cn1 (stereo unspecified)	-	-	-	-	.	-
Cc1ccc(C)c(OCCn2c(CCNC(=O)C3CCCCC3)nc3ccccc32)c1	-	-	.	-	-	-
NNc1nc2sc3c(c2c(=O)n1C1CCCCC1)CCN(Cc1ccccc1)C3	-	-	-	-	50µM	-
O=C(NCc1ccc2c(c1)CCN2C(=O)c1ccc(Cl)cc1)c1ccco1	-	-	.	-	-	-
CCN(CC)C(=O)C1CCCN(c2ccc([N+](=O)[O-])cc2)C1 (stereo unspecified)	-	-	-	-	.	-
O=C(CSc1nccc(=O)[nH]1)NCc1ccc2c(c1)OCO2	-	-	-	-	?	-
O=C(NCC1CCN(C(=O)c2c(F)c(F)c(F)c(F)c2F)CC1)c1c(F)c(F)c(F)c(F)c1F	-	-	-	-	79µM	-
Cc1ccc(C(=O)c2ccc([N+](=O)[O-])cc2)cc1	-	-	-	-	?	?
SMILES	JMJD2A Tudor	VDR inhibitor	PLK1 PBD block	HP1b chromo inh	G9a block	BAZ2B block
O=C(CCC1CCCN(C(=O)c2cncs2)C1)NCc1ccc(F)c(F)c1 (stereo unspecified)	25.1µM	?	29.9µM	?	-[12.7 µM]	-
O=C(/C=C/c1cc[n+](CC(=O)c2ccc3cccc4c3c2CC4)cc1)c1ccc2cccc3c2c1CC3	-[11.4 µM]	-	19µM	-	40µM	?
COc1cccc(-n2c(C)cc(/C=C3/C(=N)N4C(=NC3=O)SN=C4S(C)(=O)=O)c2C)c1	?	-	18.9µM	-	44.7µM	56.2µM
COc1cccc(N2CCN(C(=O)c3ccc(CS(=O)c4ccc(C)cc4)o3)CC2)c1 (stereo unspecified)	-	-	-	-	50µM	-
O=C(Nc1ccc(N2CCCCCC2)cc1)c1ccc[nH]1	50.1µM	-	-	?	-[2.33 µM]	44.7µM
CC(C)CN(C(=O)COC(=O)COc1ccc2c(c1)CCC2)c1c(N)n(Cc2ccccc2)c(=O)[nH]c1=O	-	-	-	-	-	-
COC(=O)CCCC1=CC2=CC(=O)C(C)(OC(=O)c3cnc4ccccc4n3)C(=O)C2=CO1 (stereo unspecified)	.	-	.	.	.	.
O=C(COc1ccc(Cl)cc1Cl)NC(=S)N1CCCc2ccccc21	40µM	-	27µM	?	10µM	79µM
COc1ccc(S(=O)(=O)N2CCOC23CCN(S(=O)(=O)c2cccs2)CC3)cc1	-	-	-	-	-	-
COc1ccc(CNC(=O)C[C@H]2C[C@H](C(=O)N3CCCCC3)[C@@]3(CCc4ccccc4)c4[nH]c5cc(-c6ccco6)ccc5c4CCN3C2=O)cc1OC	?	89.1µM	23.8µM	-	.	.
Cc1ccc(OCC(=O)NCCCNC(=O)COc2ccc(C)cc2)cc1	-	-	-	-	35µM	-
O=C(CN1CCN(c2ccc(F)cc2)CC1)N(C1CCCC1)C1CCS(=O)(=O)C1 (stereo unspecified)	-	-	-	-	-[2.33 µM]	-
Nc1nc2c(c(=O)[nH]1)C(c1cccc3ccccc13)C1=C(N2)c2ccccc2C1=O (stereo unspecified)	?	?	?	-	35µM	-
O=C1NC(c2ccccc2Br)=N/C1=C\c1ccco1	?	-	-	-	44.7µM	-
CC1CCCC(NC(=O)C2c3ccccc3C(=O)N2Cc2cccs2)C1C (stereo unspecified)	-	?	-	-	-	-
CN(C)c1ccc(C=Cc2nccc3ccccc23)cc1	.	.	-	.	.	.
CN1C(=O)C(=O)/C(=C(/O)c2ccc(Br)cc2)C1c1ccc(F)cc1 (stereo unspecified)	-	-	-	-	70.8µM	-
Cc1ccc(S(=O)(=O)N2CCOCC2)cc1NC(=O)CSc1ccc(Cl)cc1	-	-	-	-	-	-
CN(Cc1cccs1)c1ncnc2ccc(-c3ccc4cnn(C)c4c3)cc12	-	.	.	.	.	.
O=C(COc1ccc(/C=N/NC(=O)c2ccc(O)cc2)cc1)Nc1cccc([N+](=O)[O-])c1	-	-	-	-	28.2µM	-
CC(C)Cn1c(-c2ccc(Br)cc2)c[nH]c1=S	50µM	?	17µM	?	0.89µM	?
O=C(NNc1ccccc1[N+](=O)[O-])NC1CCCCC1	-	-	-	-	50µM	-
CCOC(=O)C(Sc1nnc(-c2ccncc2)o1)C(C)=O (stereo unspecified)	?	-	-	-	7.94µM	-
CCOc1ccccc1CSc1nc2ccccc2[nH]1	-	-	-	-	-	-
CC12CCC(=O)N1C(C(=O)Nc1nc(-c3ccccc3Cl)cs1)CS2 (stereo unspecified)	-	-	-	-	50µM	-
SMILES	JMJD2A Tudor	VDR inhibitor	PLK1 PBD block	HP1b chromo inh	G9a block	BAZ2B block
O=c1nc(SCc2c(F)cccc2Cl)nc(-c2ccc(Cl)cc2)[nH]1	-	-	21µM	-	?	-
OC(CN1CCCCCC1)CN(c1ccccc1)c1ccccc1 (stereo unspecified)	-	-	-	-	-	-
CC(=O)Nc1ccc(-c2ccnc3c2CC(C)(C(=O)NCc2ccc(F)c(F)c2)O3)cc1 (stereo unspecified)	.	.	-	.	.	.
CC(NC(=O)CN(C)S(=O)(=O)c1ccc2c(c1)c(=O)n(C)c(=O)n2C)c1ccccc1 (stereo unspecified)	-	-	-	-	-	-
COc1cc(C=c2c3ccccc3n3c2cc(-c2ccccc2)[n+]3C)cc(OC)c1OC	32µM	-	4.7µM	?	.	.
CCn1c2c(c(=O)n3ncc(C(=O)Nc4ccc(Cl)cc4C)c13)CN(Cc1ccc(OC)cc1)CC2	-	-	.	-	-	-
